Screening results deposited in PubChem BioAssay by National Center for Advancing Translational Sciences (NCATS).
This is one part of a sample in which hits are shown more often than they occur.
LmPK inh: qHTS Assay for Inhibitors of Leishmania Mexicana Pyruvate Kinase (LmPK) | 0.37% of 290,000 active | AID 1721, 2009 | Q27686 | Potency, µM (titrated, usually from 57.5 µM), without a hit: at the highest dose activity change, negative = inhibition, actives largely listed as inhibitors | purified LmPK, Kinase-Glo ATP luminescence, 1 h; note: potency is the fitted concentration of half-maximal effect; % is set by controls: 0 for no effect and ±100 for the full control effect
Target sequence (Q27686 whole entry, looked up): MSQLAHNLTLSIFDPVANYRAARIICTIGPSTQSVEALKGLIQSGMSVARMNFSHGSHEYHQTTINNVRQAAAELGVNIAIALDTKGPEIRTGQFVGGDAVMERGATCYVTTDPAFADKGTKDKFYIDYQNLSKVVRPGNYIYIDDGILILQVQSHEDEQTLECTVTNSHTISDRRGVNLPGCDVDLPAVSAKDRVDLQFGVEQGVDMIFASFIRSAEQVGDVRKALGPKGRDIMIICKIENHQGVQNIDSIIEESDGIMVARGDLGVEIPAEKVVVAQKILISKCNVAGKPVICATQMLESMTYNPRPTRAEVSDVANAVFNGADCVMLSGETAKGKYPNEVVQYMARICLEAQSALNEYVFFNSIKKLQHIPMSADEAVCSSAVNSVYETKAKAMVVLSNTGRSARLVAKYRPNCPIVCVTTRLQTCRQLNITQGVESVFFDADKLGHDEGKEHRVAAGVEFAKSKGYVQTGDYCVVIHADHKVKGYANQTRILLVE
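In 50 mM imidazole pH 7.2 with 7 mM MgCl2, LmPK (0.1 nM) turned over PEP (0.5 mM) and ADP (0.1 mM) for 1 h at room temperature. Luciferase read-out of ATP.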
FBPA Giardia inh: qHTS Assay for Inhibitors of Fructose-1,6-bisphosphate Aldolase from Giardia Lamblia | purified Giardia FBPA | Potency, µM (highest dose often 59.6 µM), inactives show top-dose activity, negative = inhibition, most hits filed as inhibitors | 0.71% of 290,000 active; note: potency is the fitted concentration of half-maximal effect; % is set by controls: 0 for no effect and ±100 for the full control effect; nearly all actives have a fitted effect of over 55% in size
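Giardia FBPA (40 nM reagent) was preincubated 10 min at RT with compound (up to 57.5 uM final), then substrate plus GAPDH/TPI/NAD/arsenate coupling system with diaphorase/resazurin was added; resorufin fluorescence (525/598 nm) was read after 20 min.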
RE007 growth inh: qHTS Assay for Inhibitors of the HIV-1 protein Vpr. S. pombe RE007 Vpr strain, BacTiter-Glo ATP luminescence, 24 h. AID 651644, 2012. 0.21% of 360,000 active. Potency, µM (doses to about 92.2 µM), for the others: top-dose activity change, negative = less growth, most hits filed as inhibitors; active = well fitted falling curve with a large enough effect; inconclusive = small, poorly fitted or top-dose-only effect; inactive = no such curve, though single readings can be large or run the other way; note: potency is the fitted concentration of half-maximal effect; % is set by controls: 0 for no effect and ±100 for the full control effect; nearly all actives have a fitted effect of over 50% in size
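Fission yeast strain RE007, carrying one chromosomally integrated HIV-1 vpr copy, was seeded at OD 0.01 in PMG+AL medium with 23 nL pinned compound. After 24 h at 30 °C and 99% humidity, viability was read by BacTiter-Glo luminescence.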
Shiga inhibitor: A qHTS for Small Molecule Inhibitors of Shiga Toxin; inhibition, % at 38.7 µM; AID 2315, 2010; Vero cells, Shiga toxin protein synthesis inhibition reporter; 9.2% of 290,000 active; in the data active = inhibition mostly above about 28%, no sharp cut-off; inactive = mostly below about 43%; note: 0% is about no effect
Tb PYK inh: qHTS of Trypanosoma Brucei Inhibitors; 0.12% of 410,000 active; TbPYK enzyme, Kinase-Glo Plus ATP luminescence, 45 min; Potency, µM (highest dose often 76.8 µM), for the others: at the top dose activity, negative = inhibition, hits mostly inhibitors; pyruvate kinase (Trypanosoma brucei), Q57TT1; note: potency is the fitted concentration of half-maximal effect; % is set by controls: 0 for no effect and ±100 for the full control effect; nearly all actives have a fitted effect of over 50% in size
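Enzyme and substrate buffer are dispensed first and compound is pin-transferred. ADP at 130 uM final then starts the reaction, which runs 45 min at room temperature. Detection reagent is added for 10 min before luminescence is imaged.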
Cycloheximide cs: Cycloheximide Counterscreen for Small Molecule Inhibitors of Shiga Toxin; cell reporter, cycloheximide protein synthesis inhibition counterscreen; max response, %; 12% of 300,000 active; in the data active = max response mostly above about 13%, no sharp cut-off; inactive = mostly below about 14%; note: read at 38.3 µM for the half of the compounds with a filed dose; 0% is about no effect
* hit, by the source's call; ? = inconclusive; . = not tested or not shown; [ ] = another dose, or the depositor's remark. Unless noted, calls come from the whole dose curve; as a rule, active = well fitted curve in the direction sought with a large enough effect; inconclusive = small, poorly fitted or top-dose-only effect, or another doubt; inactive = no such curve, though single readings can be large; an effect the other way counts as inactive or inconclusive.

SMILES	LmPK inh	FBPA Giardia inh	RE007 growth inh	Shiga inhibitor	Tb PYK inh	Cycloheximide cs
COCOc1cc(OC)ccc1C(=O)/C=C\c1ccc2c(c1)OCO2	.	-10.5%[12.9 µM]	.	.	.	.
COc1ccc(C2CC(c3cccs3)=NN2S(=O)(=O)c2ccc(C)cc2)cc1 (stereo unspecified)	.	.	0.0%	.	0.0%	.
CCSc1ncc(Cl)c(C(=O)Nc2nc3ccc(OC)cc3s2)n1	.	.	.	-11.5	-4.9%	19.5
O=C(O)c1cccc(-c2ccccc2)c1O	.	.	11.5%	.	1.5%	.
NC(N)=Nc1nc2cc([N+](=O)[O-])ccc2o1	0.4%	-1.6%	-2.7%	27.2	0.5%	15.5*
COc1ccc(-n2c(=O)cnc3cnc(Nc4ccccc4)nc32)cc1	.	-2.6%	.	.	-11.1%	.
Cc1ccccc1NC(=O)Cn1c(SCC(=O)Nc2ccc(F)cc2)nc2ccccc21	.	.	.	.	-2.4%	.
CCCCOc1ccc(NC(=O)c2cnc(C)cn2)cc1	-7.9%	-0.4%	4.8%	53.7	-2.0%	13.2*
CCC(C(=O)N1CCN(c2ncccn2)CC1)c1ccccc1 (stereo unspecified)	2.8%	3.8%	-5.5%	14.7	-26.0%	26.1*
Clc1ccccc1-c1nnc(-c2cccnc2)o1	-1.5%	1.0%	?	58.1	-2.1%	25.5*
O=C(Nc1ccc([N+](=O)[O-])cc1Cl)c1cccc([N+](=O)[O-])c1	.	.	1.3%	.	-7.5%	.
COc1ccc(-c2nnc(SCc3nc4ccccc4c(=O)[nH]3)o2)cc1	3.3%	0.7%	9.8%	62.8*	5.9%	41.1*
Cc1ccc(N2CCN(S(=O)(=O)c3c(C)[nH]c(=O)[nH]c3=O)CC2C)cc1 (stereo unspecified)	.	.	.	.	3.9%	.
O=C(NC1CCCCC1)C(c1cccc2ccccc12)n1c(=O)c(-c2ccco2)nc2ccccc21 (stereo unspecified)	.	.	-5.9%	.	.	.
Cc1ccccc1OCC(=O)Nc1ccncc1	-1.4%	14.0%	8.5%	39.9	1.6%	1.8
Cc1ccc(CNC(=O)COC(=O)c2ccc(Br)o2)cc1	.	.	2.8%	.	5.5%	.
CCn1nc(C)cc1C(=O)NC1CCCc2c1cnn2-c1cc(F)cc(F)c1 (stereo unspecified)	-4.6%	.	2.6%	12.6	-7.4%	11.1
CN1CCN(C(=O)C2CCN(c3ncc(C(F)(F)F)cc3Cl)CC2)CC1	0.6%	1.7%	1.2%	-14.9	-2.8%	-4.7
Cc1nnsc1Sc1ccccn1	-10.3%	0.8%	10.2%	6.3	-2.5%	2.5
COc1ccc(-c2noc(CN(C)C(=O)c3ccoc3C)n2)cc1	-2.4%	2.2%	17.3%	25.2	2.1%	24.3*
COCCNC(=O)c1cc(-c2ccc(OC)c(OC)c2)on1	-7.5%	2.4%	3.1%	18.2	1.2%	20.1*
Cc1nc2ccccc2cc1OCc1ccccc1	-0.1%	-4.2%	-10.1%	21.8	-7.9%	45.6*
Cc1ccc(OC(=O)c2cccc([N+](=O)[O-])c2)c(-n2nc3ccccc3n2)c1	-7.9%	3.0%	12.5%	12.1	-7.4%	26.7*
CC(=O)c1cccc(NC(=O)c2cccc(NC(=O)c3ccco3)c2)c1	-1.8%	0.3%	3.4%	.	0.2%	4.2
Cc1cc(S(=O)(=O)Nc2cc3c(cc2N2CCOCC2)n(C)c(=O)c(=O)n3C)ccc1F	.	.	.	.	-30.4%	.
SMILES	LmPK inh	FBPA Giardia inh	RE007 growth inh	Shiga inhibitor	Tb PYK inh	Cycloheximide cs
Fc1ccc(-n2c(-c3ccco3)nc3nc4ccccc4nc32)cc1	6.0%	0.1%	-6.1%	-11.0	-1.2%	-4.9
CCc1ccc2oc(C(=O)Nc3nonc3CC)c(C)c2c1	10.1%	-0.8%	-0.2%	52.6*	0.0%	58.9*
CC(=O)SC1CC2=CC(=O)CC[C@]2(C)C2CC[C@@]3(C)[C@@H](CC[C@@]34CCC(=O)O4)C12 (stereo partly specified)	.	2.5%	.	.	.	.
O=C(CSC(=S)N1CCCCC1)c1ccccc1	?	0.0%	2.5%	35.1	1.1%	23.1*
O=C(C=Cc1ccccn1)c1ccccc1	.	.	25.1µM*	.	4.4%	.
CC1CCCC(NC(=O)c2cccc(S(=O)(=O)N3CCCCC3)c2)C1C (stereo unspecified)	-2.8%	.	9.2%	-3.8	4.1%	-3.6
Cc1ccc(NC(=O)c2nnn(CC(=O)Nc3ccc(C)c(Cl)c3)c2N)c(C)c1	.	.	.	.	4.1%	.
Cc1ccc(NC(=O)CN2CCOCC2)c(Br)c1	-2.6%	-4.8%	-19.6%	.	4.8%	22.6*
CCOC(=O)c1ccccc1NC(=O)/C=C/C(=O)O	6.1%	5.4%	-18.6%	0.5	-14.4%	4.4
Cc1ccc(-c2cc(-c3cccs3)[nH]n2)c(O)c1	-0.5%	-0.2%	-21.2%	72.1*	2.2%	40.9*
Cc1oc(-c2ccccc2F)nc1CSCC(=O)NCc1ccccc1	.	.	.	.	6.6%	.
COC(=O)c1ccc(NC(=O)C(=O)NCCc2sc(-c3cccc(F)c3)nc2C)cc1	.	.	.	.	-3.6%	.
c1ccc2sc(Nc3nc4cc5c(cc4s3)OCO5)nc2c1	-1.8%	-1.3%	-3.2%	116.7*	-18.8%	119.4*
COc1ccc2oc(=N)c(C(=O)Nc3ccccc3)cc2c1	-8.5%	2.2%	5.1%	85.3*	4.2%	38.7*
Cc1cc(C)c2nc(N3CCCC(C(=O)NCCCN4CCOCC4)C3)sc2c1 (stereo unspecified)	-0.5%	-0.2%	9.7%	42.4	-4.5%	13.6
O=C(CCSCc1ccccc1Cl)NC1CCCCC1	12.7%	7.0%	32.9%	95.1*	-7.1%	37.3*
CCN1C(=O)N/C(=C/c2cc(C)n(Cc3ccccc3)c2C)C1=O	-1.0%	-10.2%	7.7%	36.7*	5.8%	26.6*
CCSc1nnc(Nc2ccc(C)cc2)s1	-1.0%	.	-17.7%	124.0*	?	38.3*
Cc1c(/C(O)=C2/C(=O)C(=O)N(CCN3CCOCC3)C2c2ccccn2)cnn1-c1ccccc1 (stereo unspecified)	-2.1%	?	-4.0%	50.1*	0.9%	28.3*
COc1ccc(NC(=O)CCCn2c(=O)c3sccc3n(Cc3ccccc3C)c2=O)cc1	3.6%	1.5%	35.3%	-23.4	3.9%	-2.1
COCCCN1C(=O)c2ccc(C(=O)NCCc3ccccc3)cc2C1=O	-6.9%	0.7%	8.5%	94.7*	-0.8%	45.2*
CC(=O)Nc1ccc(NC(=O)c2cccc(S(=O)(=O)N3CCCCCC3)c2)cc1	.	.	-11.5%	.	-3.2%	.
COc1ccc(-c2ccc(SCC(=O)NCC3CCCO3)nn2)cc1OC (stereo unspecified)	3.7%	0.9%	1.6%	7.4	3.4%	21.1*
O=C(NCCNC(=O)c1cnccn1)c1cccc(Cl)c1	1.5%	-1.9%	7.9%	5.3	-1.3%	-4.9
Cc1ccc(NCc2ccccc2O)cc1C	0.5%	-9.6%	9.5%	101.7*	-4.0%	33.0*
